# Compound activity as filed in PubChem BioAssay.
# Compounds with a hit are over-represented: about 3.6% of the library has one in this group of screens.
# TROY signal inh: inhibitors of TROY-dependent NF-kB signaling. 360,000 compounds, 0.98% hits. inhibition, % at 10 µM. Q293 LMP1-TROYcd NF-kB luciferase reporter, 4 h;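 active = compounds whose plate-normalised and pattern-corrected inhibition of the luciferase reporter signal at the single screening dose is 50% or more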
# LMP1 NFkB inh: inhibitors of Epstein-Barr LMP1-induced NF-kappaB reporter. LMP1-induced NF-kappaB luciferase reporter cells, luminescence. inhibition, % at 12.5 µM. 350,000 compounds, 0.69% hits. AID 504558; in the data active = inhibition above about 41%; inconclusive = no clear call, values can overlap the other calls;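 note: 0% = neutral control wells and 100% = reference inhibitor control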
# LGR2 inh: inhibitors of bursicon-induced Drosophila LGR2 receptor cAMP signaling; HEK293 LGR2, CRE-luciferase, bursicon-stimulated, 4 h; inhibition, % at 9.99 µM; 380,000 compounds, 0.35% hits; AID 720647;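 active = drop in luminescence signal, shown as inhibition above about 50% in the replicate tests, limit read from the data, passing the limit was not always enough; inconclusive = probably only some replicates passing the limit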;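 note: agonist challenge used bursicon conditioned medium at about half maximal strength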
# HSF1 activator: increases HSF-1 driven luciferase reporter signal; NIH3T3-HGL HSF-1 luciferase reporter, MG132, 8 h; 100% = twice DMSO control signal; activation, % at 9 µM; 300,000 compounds, 1.7% hits; AID 504408;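 active = mean replicate activation of at least 50% with a set share of replicates each reaching 50%; inconclusive = only one of those two conditions met; inactive = mean below 50% and too few replicates reaching it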;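 note: 0% = median of the neutral control wells and 100% = twice that signal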
# TWEAK Fn14 block: blocks TWEAK-Fn14 interaction in a reporter cell assay | inhibition, % at 10 µM | AID 1159606 | TWEAK-stimulated Fn14 reporter cells, luciferase luminescence, 8 h | 360,000 compounds, 2% hits; in the data active = inhibition above about 50%
# HSF1 inh: HSF1 inhibition; AID 2098; NIH3T3-HGL HSE-luciferase, MG132-induced, luminescence 8 h; active compounds read low; activity change, negative = inhibition, % at 7.5 µM (by protocol); 300,000 compounds, 0.77% hits;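 active = more than half of replicate wells show activity change below -50%, luminescence cut by over half; inconclusive = some wells, but at most half, below -50%; inactive = no replicate well below -50%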;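 note: luciferase reports HSF-1 transcriptional activity via heat shock element; 0% = median of DMSO wells and -100% = zero luminescence signal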
# The depositor's hits bear a star; ? = inconclusive; nt = not tested or not shown.
SMILES,TROY signal inh,LMP1 NFkB inh,LGR2 inh,HSF1 activator,TWEAK Fn14 block,HSF1 inh
COc1cccc(N2CC(=O)Nc3c(oc4nc(-c5ccccc5)cc(C)c34)C2=O)c1,70.9*,-47.8,4.5,-5.2,40.6,-3.6
CCN(CC)S(=O)(=O)c1ccc(/C=C/C(=O)Nc2cccc(F)c2)cc1,13.4,-11.9,-19.8,66.5*,41.4,40.5
CC(=O)Nc1ccc(NC(=O)C(c2ccccc2)c2ccccc2)cc1,19.1,54.4*,18.3,29.0,-2.9,8.0
Cc1cc(C)cc(C(=O)NCCC(=O)NCc2cc(=O)n(C)c(=O)n2C)c1,-18.9,55.3*,9.2,-4.8,-10.9,-12.1
CCCNC(=O)C[C@H]1C[C@H]2c3cc(NC(=O)c4ccc5c(c4)OCO5)ccc3O[C@H]2[C@H](CO)O1,nt,nt,-6.8,nt,nt,nt
Cc1ccc(S(=O)(=O)N2CCN(c3ccnc4cc(Cl)ccc34)CC2)cc1,30.8,5.3,8.4,6.1,50.6*,-0.2
O=C(C[C@@H]1CC[C@@H](NC(=O)C2CC2)[C@H](CO)O1)NCc1ccccc1Cl,nt,nt,-11.9,nt,nt,nt
Nn1c(SCc2ccc([N+](=O)[O-])cc2)nc2ccccc2c1=O,-5.1,-14.8,-6.5,54.8*,-1.7,19.6
c1ccc2sc(Sc3ncnc4sccc34)nc2c1,17.1,6.7,-25.6,328.9*,82.7*,235.4
CCCNC(=O)[C@@H]1[C@@H](CO)[C@@H]2Cn3c(ccc(-c4ccccc4F)c3=O)[C@H]1N2S(C)(=O)=O,nt,nt,-5.2,nt,nt,nt
O=C(C[C@H]1CC[C@H](NC(=O)CC2CC2)[C@H](CO)O1)NCc1ccccc1,nt,nt,-1.8,nt,nt,nt
CCOc1ccc(NC(=O)c2cc3ccccc3cc2OC)cc1,-94.9,-20.8,-60.2,74.7*,-25.6,22.4
O=C(c1cc(-c2ccc(F)cc2)on1)N1CCCCCC1,-32.2,-20.5,-43.5,6.5,-6.6,5.3
CC(=O)c1cccc(N(C(=O)c2ccco2)C(C(=O)NC2CCCC2)c2cccs2)c1 (configuration not stated),12.3,-1.7,4.8,0.9,12.3,0.7
Cc1cc(C)c(C#N)c(SCC(=O)c2ccc(Cl)cc2Cl)n1,41.5,27.9,18.1,-16.8,57.3*,-6.9
CC[C@H](C)[C@@H]1NC(=O)[C@@H](CC(C)C)NC(=O)[C@H](C(C)C)NC(=O)[C@H]2CSSC[C@H](NC1=O)C(=O)N2,86.3*,nt,72.2*,nt,106.7*,nt
CCn1c(SCC(=O)c2ccc(Cl)cc2)nnc1C(C)C,-28.3,-9.8,nt,145.4*,0.2,148.2
CCC(=O)Nc1cccc(C(=O)OCC(=O)c2ccccc2Cl)c1,-68.9,-9.6,4.2,65.1*,-14.7,35.9
Cc1c(C(=O)NCc2ccc(C(C)C)cc2)sc(=O)n1Cc1ccc(S(=O)(=O)N(C)C)cc1,24.5,nt,9.0,nt,64.1*,nt
C[C@@H]1CN([C@H](C)CO)C(=O)c2cccc(NC(=O)C3CC3)c2O[C@H]1CN(C)C(=O)Nc1ccc2c(c1)OCO2,nt,nt,-26.6,nt,nt,nt
CCCn1c2c(c(=N)c3c1CCC3)CCC2,-8.2,-2.9,9.6,-8.2,-23.8,-4.9
Cc1ccc(NC2OC(C(O)CO)C(O)C2O)cc1[N+](=O)[O-] (configuration not stated),-27.0,-2.1,-10.5,-2.4,-34.1,-1.8
CCC(NC(=O)Nn1cnnc1)(C(F)(F)F)C(F)(F)F,-6.8,66.5*,nt,0.9,-2.1,1.3
CC(C(=O)NN=C(c1ccccc1)c1ccccc1)N1CCCC1 (configuration not stated),10.8,-1.3,7.7,55.0*,-9.9,17.2
CC(C)c1ccc(/C=N/NC(=O)C2CCCC2)cc1,-40.3,-45.5,-87.0,51.6*,-54.2,26.7
SMILES,TROY signal inh,LMP1 NFkB inh,LGR2 inh,HSF1 activator,TWEAK Fn14 block,HSF1 inh
CC(C(=O)NC1CCCc2ccccc21)N1CCN(Cc2ccc3c(c2)OCO3)CC1 (configuration not stated),58.1*,5.7,nt,2.8,8.3,-6.2
O=C(N[C@H]1CC[C@@H](CCNS(=O)(=O)c2ccc(F)cc2)O[C@H]1CO)c1cccc(F)c1,nt,nt,3.8,nt,nt,nt
CN1CCN(C(=O)C[C@@H]2C[C@H]3c4cc(NC(=O)Cc5ccncc5)ccc4O[C@H]3[C@@H](CO)O2)CC1,nt,nt,-5.9,nt,nt,nt
C[N+](C)(C)C[C@H](O)CC(=O)[O-],2.2,51.2*,-5.4,-2.2,-3.0,-2.7
COCCNc1nc2sc3c(c2c(=O)n1Cc1ccco1)CCCCC3,nt,-5.6,-111.3,-43.0,nt,-30.3
COCCCNC(=O)/C(C#N)=C/c1ccc(F)cc1,-4.7,1.6,-7.2,68.5*,-22.4,18.4
O=C(NCCC1=CCCCC1)c1ccc(Cl)cc1,nt,nt,nt,59.0*,nt,37.2
C[C@@H]1CN([C@H](C)CO)C(=O)c2cccc(NS(=O)(=O)c3cccs3)c2O[C@@H]1CN(C)Cc1ccc(Oc2ccccc2)cc1,nt,nt,-21.7,nt,nt,nt
COc1ccccc1-c1cnc2c(c1)C(=O)N([C@H](C)CO)C[C@@H](C)[C@H](CN(C)Cc1ccc(F)cc1)O2,nt,nt,5.1,nt,nt,nt
O=C(Nc1ccccn1)c1ccc(Cl)c(S(=O)(=O)N2CCc3ccccc32)c1,32.8,20.9,6.4,nt,56.3*,nt
CC(=NNC(=S)N1CCCCCC1)c1cccc2cccnc12,-11.8,52.3*,9.1,nt,6.0,nt
C[C@@H]1CCCCO[C@H](CN(C)C(=O)C2CCCCC2)[C@H](C)CN([C@@H](C)CO)C(=O)c2cc(NC(=O)C3CCCCC3)ccc2O1,nt,nt,20.5,nt,nt,nt
COc1ccc(-c2cc(-c3nc4ccccn4c3NCc3ccccc3)ccc2OC)cc1,-22.0,15.4,100.2*,nt,-9.2,nt
O=C(NCCc1cccs1)c1ccc(Cl)cc1,3.4,8.9,10.2,36.9,58.9*,15.8
COc1ccc(N=Cc2ccccc2O)cc1,-10.0,-10.7,3.2,nt,12.0,nt
O=C(CS(=O)(=O)c1ccccc1)c1cc2cc(F)ccc2oc1=O,16.3,-11.5,nt,325.4*,40.9,240.4
CNC[C@H]1Oc2cc(C#Cc3ccc(OC)cc3)ccc2S(=O)(=O)N([C@H](C)CO)C[C@@H]1C,nt,nt,24.5,nt,nt,nt
COc1cccc(-c2ccc([C@H]3[C@@H](CO)N(C(C)=O)C34CN(C(C)=O)C4)cc2)c1,nt,nt,-8.6,nt,nt,nt
N#Cc1ccc(-c2ccc(C3[C@@H]4CN(C(=O)C5CC5)C[C@H]3N4)cc2)cc1 (some centres not stated),nt,nt,90.3*,nt,nt,nt
CC1Cc2ccccc2N1C(=O)CSc1ncccc1C(=O)O (configuration not stated),2.0,-3.7,nt,-81.4,-7.3,-77.6*
C[C@@H]1CN([C@@H](C)CO)C(=O)c2cc(C3=CCCC3)cnc2O[C@@H]1CN(C)C,nt,nt,9.9,nt,nt,nt
O=C(/C=C/c1ccc(Cl)cc1)N1CCN(c2c(Cl)cccc2[N+](=O)[O-])CC1,10.4,8.3,20.7,13.8,12.4,-2.9
CCc1nnc(NC(=O)c2ccc(S(=O)(=O)N3CCOCC3)cc2)s1,-15.1,78.5*,26.8,-15.7,-0.1,-0.5
O=C(O)c1ccc(-n2ncc(Cl)c(Cl)c2=O)cc1,-19.0,-21.4,nt,nt,11.4,nt
